About 10,000 (3%) of roughly 330,000 compounds were called active. Shown is part of a subset that was picked to be rich in actives. A number with no mark means an inactive call.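 The calls were made as follows: active = inhibition of at least 50% at 8 µM in the primary screen; inactive = the rest.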
What follows are molecules tested against Protein Mdm4 (Homo sapiens) + E3 ubiquitin-protein ligase Mdm2 (Homo sapiens) (UniProt O15151+Q00987) (assay: inhibitors of human Mdm2-MdmX association, primary screen, cell-based, luminescence, split luciferase, SaOS-2, uHTS (AID 485346)). Conditions: SaOS-2 split-luciferase Mdm2/MdmX complementation, at 8 µM, hits give high values.
Sequence of Protein Mdm4 (Homo sapiens) + E3 ubiquitin-protein ligase Mdm2 (Homo sapiens) (O15151 whole entry, looked up): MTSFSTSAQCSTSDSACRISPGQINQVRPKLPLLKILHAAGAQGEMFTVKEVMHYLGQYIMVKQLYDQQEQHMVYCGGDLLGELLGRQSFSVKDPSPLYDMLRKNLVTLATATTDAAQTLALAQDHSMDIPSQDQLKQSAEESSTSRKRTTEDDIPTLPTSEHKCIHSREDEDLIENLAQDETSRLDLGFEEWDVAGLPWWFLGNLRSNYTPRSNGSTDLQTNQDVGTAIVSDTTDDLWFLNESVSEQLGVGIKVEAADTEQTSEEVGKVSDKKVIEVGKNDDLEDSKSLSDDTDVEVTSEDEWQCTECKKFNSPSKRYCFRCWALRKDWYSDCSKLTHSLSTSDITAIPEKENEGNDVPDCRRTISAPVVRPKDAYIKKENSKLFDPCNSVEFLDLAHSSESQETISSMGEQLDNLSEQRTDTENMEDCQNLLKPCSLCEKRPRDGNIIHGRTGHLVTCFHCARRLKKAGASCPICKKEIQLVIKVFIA
Sequence of Protein Mdm4 (Homo sapiens) + E3 ubiquitin-protein ligase Mdm2 (Homo sapiens) (Q00987 whole entry, looked up): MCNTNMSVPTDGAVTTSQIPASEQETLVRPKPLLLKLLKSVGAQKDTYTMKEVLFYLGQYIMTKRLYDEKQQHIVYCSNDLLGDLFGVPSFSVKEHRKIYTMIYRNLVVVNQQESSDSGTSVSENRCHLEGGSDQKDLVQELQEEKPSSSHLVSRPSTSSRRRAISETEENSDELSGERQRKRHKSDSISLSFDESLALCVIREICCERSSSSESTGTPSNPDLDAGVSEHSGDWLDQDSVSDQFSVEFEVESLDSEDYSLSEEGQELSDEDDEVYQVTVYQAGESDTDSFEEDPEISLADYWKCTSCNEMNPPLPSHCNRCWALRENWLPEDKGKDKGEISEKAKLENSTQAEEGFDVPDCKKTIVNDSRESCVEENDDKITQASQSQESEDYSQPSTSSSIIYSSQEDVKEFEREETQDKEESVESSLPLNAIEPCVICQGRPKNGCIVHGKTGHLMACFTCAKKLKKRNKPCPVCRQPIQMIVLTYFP

Structure (SMILES)	inhibition
CN(Cc1ccccc1)CC(O)COc1ccc(CNCc2cc3ccccc3s2)cc1 (stereo unspecified)	51.9% (active)
O=c1[nH]c(/C=C\c2cccc(C(F)(F)F)c2)nc(O)c1[N+](=O)[O-]	-7.22%
CCC(C)Cn1c(O)cc2nn(-c3nc4ccccc4s3)c(=O)c-2c1C (stereo unspecified)	39.4%
COc1cccc(-c2sc3ccc(OC)cc3c2-c2ccc(OCCN3CCCCC3)cc2)c1	96.8% (active)
CCc1ccc(-n2c(SCc3cc(=O)n4cc(Br)ccc4n3)nc3[nH]ncc3c2=O)cc1	41.3%
CC1CCCC(NC(=O)c2cc(-c3ccncc3)nc3ccccc23)C1C (stereo unspecified)	-4.9%
O=C(/C=C/c1ccc(Cl)cc1)Nc1ccc(Br)cn1	77.5% (active)
CCc1ccc(-c2cc3c(=O)n(CC(=O)NCCCN4CCN(Cc5ccccc5)CC4)nc(C)n3n2)cc1	97.4% (active)
CCOC(=O)N1CCN(C(=O)c2ccc3c(c2)N(Cc2ccc(C)cc2)CCS3)CC1	6.09%
Cc1ccccc1NC(=O)NCC1CCN(Cc2cccc(Cl)c2)CC1	8.22%
O=C(O)CN1C(=O)CC(Cc2ccccc2)C1=O (stereo unspecified)	3.44%
Cc1ccc(N(Cc2cc(=O)[nH]c3ccccc23)C(=O)CCl)cc1	100% (active)
Cc1c(NC(=O)CSc2nnc(-c3cccnc3)n2N)c(=O)n(-c2ccccc2)n1C	-18.9%
C=C(C)COc1ccc(-c2nc(N)ncc2-c2ccccc2OC)c(O)c1	17.9%
COc1ccc2[nH]c(=O)c(CN(Cc3cccnc3)S(=O)(=O)c3ccccc3F)cc2c1	63.9% (active)
C/C(=N\NC(=O)OC(C)(C)C)c1ccc[nH]1	-29.2%
CC1C(=O)C(C)C(c2ccc(O)cc2)NC1c1ccc(O)cc1 (stereo unspecified)	-1.09%
O=S(=O)(Nc1nccs1)c1ccc2c(c1)OCCO2	12.5%
COc1ccc2c(c1)CCNC2Cc1ccc(OC)c(O)c1 (stereo unspecified)	-20.9%
O=C(c1cc(=O)c2ccccc2o1)N1CCN(c2ccccc2)CC1	17.2%
CC(=O)Nc1ccc(NC(=O)C2CCCN(S(=O)(=O)c3ccc(Cl)cc3)C2)cc1 (stereo unspecified)	55.6% (active)
COc1ccc(-c2nn(-c3ccccc3)cc2/C=N/Nc2ccccn2)cc1OC	34.3%
CC(C)(C)OC(=O)C[C@@H]1C/C=C\C[C@@H](CC(=O)N[C@H](CO)Cc2ccccc2)C(=O)NC[C@@H](c2ccccc2)OC1=O	13.2%

Structure (SMILES)	inhibition
N#Cc1cccc(CSc2nnc(CCCO)n2-c2ccccc2)c1	7%
CCOC(=O)C(C(=O)OCC)C(C#N)c1ccccc1 (stereo unspecified)	-30.8%
COCn1c(C(O)c2ccccc2)cc2ccccc21 (stereo unspecified)	-4.01%
O=C1CCCC2=C1C(c1ccccc1)n1c(s/c(=C/c3cccc(F)c3)c1=O)=N2 (stereo unspecified)	-4.28%
COc1ccc(Cc2nnc(N/N=C/c3ccccc3O)[nH]c2=O)cc1OC	66.5% (active)
C/C(=C(\C#N)C(=O)NCCCN1CCOCC1)N(C)C	13.1%
COc1ccc(CCNC(=O)COC(=O)Cc2cccc(F)c2)cc1	5.4%
Fc1ccccc1Cn1cnc(NC(=S)NCCc2ccccc2)n1	45.1%
C=CCN1C(=O)C(O)(CC(=O)c2ccccn2)c2ccccc21 (stereo unspecified)	-5.9%
CCOC(=O)C(Sc1ncc(C#N)c(N)n1)C(C)C (stereo unspecified)	15.2%
Cc1[nH]c(C)c(S(=O)(=O)N2CCN(c3cccc(C(F)(F)F)c3)CC2)c1C(=O)N1CCCC1	14.7%
Cc1ccc(N2CC(C(=O)NCCS(=O)(=O)N3CCN(c4ccccc4)CC3)CC2=O)cc1 (stereo unspecified)	37.2%
COCCNC(=O)c1ccc(S(=O)(=O)c2ccc(Cl)cc2)c(NC(C)=O)c1	14.7%
COc1cc(OC)cc(C(=O)OCC(=O)Nc2sccc2C(N)=O)c1	-6.16%
O=C(NCCS(=O)(=O)N1CCN(c2ccc(F)cc2)CC1)c1ccc2c(c1)OCO2	7.26%
Cc1ccc(O)c(NC(=S)NC(=O)COc2ccc(Br)cc2)c1	-6.04%
CCOc1ccc(C2c3[nH]c4ccccc4c3CCN2Cc2cccn2-c2ncccn2)cc1 (stereo unspecified)	76.2% (active)
Cc1cc([N+](=O)[O-])c(-c2ccc(/C=N/n3cnnc3)o2)cc1Cl	26.5%
Cc1ccc(Nc2nc(N3CCOCC3)nc(N3CCOCC3)n2)cc1Cl	48.2%
C/C(=N/Nc1ccc(Cl)cc1)c1cnnc(-c2ccccc2)n1	-8.35%
CC(=O)N1C(=O)/C(=C2\SC(=S)N(NC(=O)c3ccc(O)cc3)C2=O)c2ccccc21	-4.31%
COc1cc(/C=N/NC(=O)Cc2ccccc2)cc(OC)c1OC	4.45%
COc1ccc(-c2c(-c3ccc(OC)cc3O)nc(C)nc2C(F)(F)F)cc1	8.07%

Structure (SMILES)	inhibition
COc1ccccc1CN(C)C(=O)C1(c2ccc(Cl)cc2)CC1	14.8%
O=C(/C=C/c1ccc(Cl)c([N+](=O)[O-])c1)c1ccc(O)cc1	98.7% (active)
Cc1nnc(Nc2ccccc2F)s1	1.11%
Cc1c(NC(=O)Nc2ccccc2Cl)sc(=S)n1C	-28%
CC1(C(=O)N/N=C/c2cc3c(cc2Br)OCO3)CC1(Br)Br (stereo unspecified)	31.2%
CCC(c1nnnn1Cc1ccco1)N(CCc1ccccc1)Cc1cc2cccc(C)c2[nH]c1=O (stereo unspecified)	12.5%
CCN1CCCC1CNC(=O)c1cc2c(=O)n(C)c3ccccc3c2n1C (stereo unspecified)	18.3%
CC1CCCN(C(=O)CN2C(=O)c3ccccc3S2(=O)=O)C1 (stereo unspecified)	3.88%
OCCNCc1cccc(OCc2ccccc2Cl)c1	20.6%
Oc1ccc(/C=N/Nc2nc(-c3ccccc3F)nc3ccccc23)c(O)c1	69% (active)
Cc1cc(C)cc(NC(=S)NCc2ccc(F)cc2)c1	-4.57%
Cc1cccc(Nc2ccccc2C(=O)NCc2ccco2)c1C	54.5% (active)
COc1ccc(C(=O)CSc2nnc(NC(=O)C3CC(=O)N(c4cccc(OC)c4)C3)s2)cc1 (stereo unspecified)	-12.2%
CC[C@@H]1CCCCc2ccccc2[C@@H](C(=O)C[C@H](O)CC(C)=O)OC1=O	33%
C/C(=N\NC(=O)c1ccc(CSc2nc(C)cc(C)n2)cc1)C1CCCCC1	11.2%
CCC(C)Sc1nc2c(c(=O)[nH]c(=O)n2C)n1CC(O)COc1cccc2ccccc12 (stereo unspecified)	16.9%
CCCC(CNC(=O)COC(=O)C1=NNC(=O)CC1)c1ccc(Cl)cc1Cl (stereo unspecified)	-11.5%
COc1ccc(C2CC(=O)Nc3sc(=N)c4c(N)c(C#N)c(N)nc4c32)cc1OC (stereo unspecified)	19.8%
COc1ccc(CC(=O)Nc2sc(Cc3ccccc3)c(C)c2C(N)=O)cc1	-12.1%
CCSC1=NCCN1S(=O)(=O)c1ccc(F)cc1	-0.662%
Cc1ccc(S(=O)(=O)N2C[C@@H]3CCCC[C@@H]3[C@@H](C)[C@H]2c2cn(Cc3ccccc3)c3ccc(F)cc23)cc1	30%
Cc1ccc(NC(=O)C(=O)NCC2CCN(C(=O)c3cccc([N+](=O)[O-])c3)CC2)cc1	-4.26%
CC1CCCCC1NC(=O)/C(C#N)=C/C=C/c1ccccc1[N+](=O)[O-] (stereo unspecified)	99.6% (active)

Structure (SMILES)	inhibition
O=C(CCNC(=O)c1ccccc1Cl)NCc1ccco1	2.16%
COc1ccccc1CNC(=O)CCCN1C(=O)NC2(CCCC2)C1=O	20.4%
O=C(CCNC(=O)c1ccccc1)NN=Cc1ccc(Br)o1	5.26%
O=C(CCCn1c(=O)[nH]c2cc(Cl)ccc2c1=O)NCCN1CCN(c2ccccc2)CC1	9.17%
Cc1ccsc1C(=O)OCC(=O)c1cc(C)n(CC2CCCO2)c1C (stereo unspecified)	94.1% (active)
CCCc1ccc(C(=O)COC(=O)CN2C(=O)NC3(CCCCC3C)C2=O)cc1 (stereo unspecified)	11.7%
Cc1nnc(NCCO)c2ccccc12	-14%
O=C(N[C@H]1C/C=C\C(c2cccc(F)c2)N(Cc2ccccc2)C(=O)C1)OCC1c2ccccc2-c2ccccc21 (stereo partly specified)	2.78%
CCc1ccc(NC(=O)N2CCc3ccccc3C2)cc1	-51.8%
N/C(=N\OC(=O)N1c2ccccc2Sc2ccccc21)c1ccc(Br)cc1	53.2% (active)
CCN(CCCNC(=O)CCn1c(=O)[nH]c2ccsc2c1=O)c1ccccc1	0.795%
Cc1ccc(C(=O)Nc2ccc(NC(=O)c3cccs3)cc2)c(C)c1	-14.7%
O=C1c2ccccc2C(=O)C1c1ccccc1F	-3.2%
CCN(C(=O)COC(=O)CCC(=O)c1cccs1)C1CCCCC1	18.7%
O=C(CCl)NNc1nc(-c2ccccc2)c2cc(Cl)ccc2n1	19.7%
O=C(NCCCCO)C(F)(F)C(F)(F)C(F)(F)C(=O)NCCCCO	-22.9%
O=C(NCCc1ccccc1)Oc1ccc(Cl)cc1	11.2%
COc1cccc2cc(C(N)=O)/c(=N\NC(=O)c3ccccc3)oc12	56.6% (active)
COc1ccccc1C(=O)NN1C(=O)C2C3C=CC(O3)C2C1=O (stereo unspecified)	14.8%
CC(NC(=O)COC(=O)c1ccc2ccccc2n1)c1ccccc1 (stereo unspecified)	-14.1%
CC(C)=CCCC1(C)C=Cc2c(ccc3c2[nH]c2cc(O)c(C)cc23)O1 (stereo unspecified)	97.9% (active)
O=C(NC1Cc2ccccc2C1)c1cc(COc2cccc(C(F)(F)F)c2)on1	26.2%

From PubChem BioAssay AID485346 (Sanford-Burnham Center for Chemical Genomics, 2010)
